{"source": "PubChem BioAssay AID1259415", "about": "(National Center for Advancing Translational Sciences (NCATS), 2018)", "note": "In all, about 410,000 compounds went through this assay and about 18,000 (4.4%) were called active. Another 7% or so got no clear call; they are omitted. No stated cut-off is given here; in the data, active means activity change below about -60%; inconclusive means no clear call, values can overlap the other calls; inactive means above about -39%. What follows is part of a selection rich in actives, with near analogues and random picks from the rest."}
{"assay": "qHTS Assay for inhibitors of the human cytomegalovirus (HCMV); further: on the % scale 0 is the no-effect control and ±100 the full control effect", "conditions": "HFF cells, HCMV-luciferase reporter, 72 h; at 57.5 µM; active compounds read low", "method_in_brief": "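Screen run at 2 compound doses on HFFs infected with reporter HCMV, MOI 1 PFU/cell. Luciferase activity from cell lysates at 72 h post infection gave inhibition relative to buffer-only and Salinomycin wells.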"}
{"compound": "C/C(=N\\NC(=O)CNc1cccc2ccccc12)c1ccc(Br)s1", "activity change, negative = inhibition": "21.2% (inactive)"}
{"compound": "OC[C@@H]1CN(Cc2ccc(-c3ccccc3)cc2)C[C@H](n2cnc3c(NC4CCCC4)ncnc32)O1", "activity change, negative = inhibition": "-84.2% (active)"}
{"compound": "O=C(C[C@H]1C/C=C\\C[C@@H](NC(=O)OCC2c3ccccc3-c3ccccc32)C(=O)O[C@@H](c2ccccc2)CNC1=O)N[C@H](CO)Cc1ccccc1", "activity change, negative = inhibition": "-86.9% (active)"}
{"compound": "Cc1cc(C)cc(OCC(=O)Nc2c(C(=O)c3ccccc3)oc3ccccc23)c1", "activity change, negative = inhibition": "0.353% (inactive)"}
{"compound": "C/C(N)=C(/C#N)C(=O)COC(=O)C1CCN(C(=O)c2ccc(Cl)cc2)CC1", "activity change, negative = inhibition": "-65.3% (active)"}
{"compound": "Cc1cc(C)cc(NC(=O)CCS(=O)(=O)c2cc3c4c(c2)CCN4C(=O)CC3)c1", "activity change, negative = inhibition": "-0.0143% (inactive)"}
{"compound": "COc1ccc(OC)c(NC(=O)Cn2c(=O)n(Cc3ccccc3)c(=O)c3ccccc32)c1", "activity change, negative = inhibition": "-3.04% (inactive)"}
{"compound": "O=C(NCCC1=CCCCC1)c1ccc2c(c1)N(Cc1ccccc1F)C(=O)c1ccccc1S2(=O)=O", "activity change, negative = inhibition": "2.55% (inactive)"}
{"compound": "CCn1c2c(c(=O)n3ncc(C(=O)N4CCN(c5ccccc5)CC4)c13)CN(Cc1ccc(OC)cc1)CC2", "activity change, negative = inhibition": "17.6% (inactive)"}
{"compound": "Cc1cc(C)cc(NC(c2nnc(-c3cccc(F)c3)o2)c2ccc(F)cc2Cl)c1", "note": "(stereo unspecified)", "activity change, negative = inhibition": "-0.542% (inactive)"}
{"compound": "CCOc1cc2[nH]c(=O)n(Cc3ccc(C(=O)NCCN(CC)CC)cc3)c(=O)c2cc1OCC", "activity change, negative = inhibition": "-5.64% (inactive)"}
{"compound": "Cc1c(Cl)cccc1NC(=O)C1CCCN(c2ncnc3onc(C)c23)C1", "note": "(stereo unspecified)", "activity change, negative = inhibition": "4.4% (inactive)"}
{"compound": "COc1cc(Cl)c(C)cc1NC(=O)CCc1nc2cccnc2n1Cc1cccs1", "activity change, negative = inhibition": "11% (inactive)"}
{"compound": "Cc1cccc(CN2CCN(C3CN(Cc4cn(Cc5ccccc5F)nn4)S(=O)(=O)C3)CC2)c1", "note": "(stereo unspecified)", "activity change, negative = inhibition": "-0.715% (inactive)"}
{"compound": "O=C(Cc1ccc(F)cc1)N1CCN=C1SCc1cccc([N+](=O)[O-])c1", "activity change, negative = inhibition": "35.3% (inactive)"}
{"compound": "Cc1ccc(OCCSc2nc(-c3cccs3)nc3cc(=O)[nH]n23)cc1Cl", "activity change, negative = inhibition": "22.8% (inactive)"}
{"compound": "COc1cc2c(cc1OC)C(c1cccc([N+](=O)[O-])c1)=NCC2", "activity change, negative = inhibition": "54.4% (inactive)"}
{"compound": "COc1cc(OC)cc(C(=O)N[C@H](C(=O)Nc2nc3ccccc3[nH]2)C(C)C)c1", "activity change, negative = inhibition": "-77% (active)"}
{"compound": "O=S(=O)(c1ccc(Br)cc1)c1nnn2c1nc(N1CCOCC1)c1sccc12", "activity change, negative = inhibition": "18.7% (inactive)"}
{"compound": "COc1ccc(Cl)cc1NC(=O)CCC(=O)c1ccc(C)cc1", "activity change, negative = inhibition": "-19.2% (inactive)"}
{"compound": "CCc1ccc(CN(Cc2ccco2)C(=O)c2ccccc2Cl)cc1", "activity change, negative = inhibition": "33.9% (inactive)"}
{"compound": "Cc1ccc(C)c(S(=O)(=O)N(C)c2ccc(OC(=O)C3CCN(C(=O)c4ccc(F)cc4)CC3)cc2)c1", "activity change, negative = inhibition": "-83.9% (active)"}
{"compound": "CCOC(=O)c1cc2c(=O)[nH]c(C(Cl)(Cl)Cl)nc2o1", "activity change, negative = inhibition": "-14.4% (inactive)"}
{"compound": "COc1ccc(NS(=O)(=O)c2ccc(NC(=O)c3ccc(N(C)S(C)(=O)=O)cc3)cc2)cc1", "activity change, negative = inhibition": "-94.5% (active)"}
{"compound": "O=C(CCCN1C(=O)/C(=C/c2cccs2)SC1=S)Nc1ccc(O)cc1", "activity change, negative = inhibition": "-92.8% (active)"}
{"compound": "CCN1CCN(c2ncc3c(n2)CC(c2ccccc2O)CC3=O)CC1", "note": "(stereo unspecified)", "activity change, negative = inhibition": "-2.14% (inactive)"}
{"compound": "COc1ccccc1OCC(=O)Nc1nnc2n1CCS2", "activity change, negative = inhibition": "1.36% (inactive)"}
{"compound": "CC(C)c1nnc(NC(=O)C2CCCN2S(=O)(=O)c2ccc(Cl)cc2)s1", "note": "(stereo unspecified)", "activity change, negative = inhibition": "2.67% (inactive)"}
{"compound": "COc1cccc(-c2nnc3n(CCc4ccccc4)c(=O)c4ccccc4n23)c1O", "activity change, negative = inhibition": "2.64% (inactive)"}
{"compound": "COc1ccc(NS(=O)(=O)c2cccc(C(=O)NCCc3ccc(S(N)(=O)=O)cc3)c2)cc1", "activity change, negative = inhibition": "-1.91% (inactive)"}
{"compound": "O=C(N/C(=C\\c1ccc([N+](=O)[O-])cc1)C(=O)N1CCCCC1)c1ccco1", "activity change, negative = inhibition": "-3.57% (inactive)"}
{"compound": "Cc1cccc(CSc2nc3ccncc3n2Cc2ccc(C(=O)O)cc2)c1", "activity change, negative = inhibition": "9.17% (inactive)"}
{"compound": "COC(=O)/C=C\\C(=O)Nc1cccc([N+](=O)[O-])c1", "activity change, negative = inhibition": "-87.4% (active)"}
{"compound": "CC(C)[C@@H](C(=O)OCC(=O)c1ccc2c(c1)NC(=O)CO2)N1C(=O)c2ccccc2C1=O", "activity change, negative = inhibition": "43.1% (inactive)"}
{"compound": "NNC(=O)c1cnn(-c2ccccc2)c1C(F)(F)F", "activity change, negative = inhibition": "6.26% (inactive)"}
{"compound": "Cc1nnnn1/C(=C\\c1ccccc1)C(=O)OCC(=O)N1CC2(C)CC1CC(C)(C)C2", "note": "(stereo unspecified)", "activity change, negative = inhibition": "-85.3% (active)"}
{"compound": "COCCCNC(=O)c1c(NC(=O)c2cc(=O)c3cc(C)c(C)cc3o2)sc2c1CCCC2", "activity change, negative = inhibition": "11.5% (inactive)"}
{"compound": "Cc1ccc(S(=O)(=O)N(C)C)cc1NC(=O)COC(=O)C1COc2ccccc2O1", "note": "(stereo unspecified)", "activity change, negative = inhibition": "19% (inactive)"}
{"compound": "O=C(Nc1cccc(C(F)(F)F)c1)c1ccc(N2CCNCC2)c([N+](=O)[O-])c1", "activity change, negative = inhibition": "-65.3% (active)"}
{"compound": "Cn1c(CCc2ccccc2)nnc1SCC(N)=O", "activity change, negative = inhibition": "8.58% (inactive)"}
{"compound": "COc1ccc(C(=O)CSc2c(C(C)C)cnc3c2c(=O)n(C)c(=O)n3C)cc1", "activity change, negative = inhibition": "8.98% (inactive)"}
{"compound": "Cc1ccc(Nc2nc3ccccc3nc2-n2nc(C)cc2C)c(Cl)c1", "activity change, negative = inhibition": "2.84% (inactive)"}
{"compound": "COc1cccc(C2C(C(=O)Nc3ccc(C)cc3C)=C(C)Nc3c(C(=O)Nc4ccccc4)cnn32)c1", "note": "(stereo unspecified)", "activity change, negative = inhibition": "-31.3% (inactive)"}
{"compound": "O=C(Cn1cnc2c(oc3ccccc32)c1=O)Nc1ccc(OC(F)(F)F)cc1", "activity change, negative = inhibition": "14% (inactive)"}
{"compound": "COc1ccccc1Cc1nc2ccccc2nc1SCC(=O)N1CCCc2ccccc21", "activity change, negative = inhibition": "8.07% (inactive)"}
{"compound": "CN(CC(=O)Nc1ccccc1Cl)C(=O)COc1cccc2c1OC(C)(C)C2", "activity change, negative = inhibition": "-11.1% (inactive)"}
